Ten molecules from PubChem BioAssay AID862 (The Scripps Research Institute Molecular Screening Center, 2007) can be followed below.

The campaign covered roughly 190,000 compounds. About 1,700 (0.89%) were called active.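 The calls were made as follows: active = inhibition above the mean inhibition across all screened compounds plus 3 SD (cut at about 44% in these data); inactive = the rest.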 Shown is part of a subset that was picked to be rich in actives.

The assay in a line: IL-6 driven STAT3 reporter inhibitors, primary screen, U3A cells, luciferase, luminescence, MLSCN library (AID 862).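 Also: 0% = DMSO only wells and 100% = 100 µM nifuroxazide control wells.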 To be noted: IL-6 STAT3-luciferase reporter, at 5.5 µM, stronger effect = higher value.
As for `COc1cccc(-c2nc3ccc(N4CCN(C)CC4)cc3[nH]2)c1`, the inhibition was 85.4% (active).
On to `O=C(CN1CCCC1=O)NCCc1ccccc1`, for which the inhibition was 3.6% (inactive).
The value for `CN1CCN(c2cc(N3CCNCC3)ccc2[N+](=O)[O-])CC1` was -1.6% (inactive).
To `Cc1nc2ccc(N3CCN(C)CC3)cc2nc1C` belongs -6.4% (inactive); to `CC1=CC(=Cc2sc3ccccc3[n+]2C)C=C(C)O1`, 81.6% (active).
With `COc1ccc(C(=O)CC2C(=O)N(C)C(=O)N(C)C2=O)cc1`, the inhibition was 8.6% (inactive).
To `Cc1cccc(-n2c(O)c(/C=N/N3CCOCC3)c(=O)[nH]c2=S)c1` belongs -17.9% (inactive); to `Cc1c(C(=O)O)cccc1-n1c(C)cc(/C=C2\C(=O)NC(=O)N(c3ccc4c(c3)OCO4)C2=O)c1C`, 2.2% (inactive).
The value for `N#Cc1ccc(Cn2cc(C(=O)c3ccco3)c3ccccc32)cc1` was 10.3% (inactive).
For `O=C(CCCn1c(=O)[nH]c2cc(Cl)ccc2c1=O)N1CCC2(CC1)OCCO2`, the inhibition was 14.5% (inactive).

As usually defined, the inhibition is the relative decrease from the control value, in per cent.
